Results: PubChem BioAssay AID624134 (Broad Institute, 2012)
Screen size: about 1,600 compounds; about 1,100 (69%) were called active. So high a share suggests a set chosen from earlier hits. These entries were drawn from the full list. Results with a measured potency or affinity are listed apart. Results filed as inconclusive are left out.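 Rule for the calls: active = signal drop with fitted half-maximal concentration no higher than twice the top valid tested concentration; inconclusive = flat curve with 30 to 70% signal loss, or poor fit; inactive = the rest, including signal rises and flat curves within 30%.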

assay: loss of viability in HepG2 cells – cell-based, CellTiter-Glo, cherry-picked, cytotoxicity control for Shn3 inhibitor project, dose response (AID 624134); conditions: CellTiter-Glo ATP luminescence, 48 h; series mostly up to 35 µM

Row | Structure (SMILES) | outcome
1 | CCCCCCCCCCOC(=O)Cn1c(COc2ccc(OC)cc2)[n+](C)c2ccccc21 | inactive
2 | CSc1cccc(NC(=O)N2CCCC(CNS(=O)(=O)Cc3ccccc3)C2)c1 (configuration not stated) | inactive
3 | Cc1nc2ncnn2c(C)c1Cc1cccc(F)c1 | inactive
4 | CC(C)=CCC/C(C)=C/CNC(=O)C[C@H]1C[C@H](C(=O)N2CCOCC2)[C@@]2(C)c3[nH]c4cc(CCC(=O)N(C)C)ccc4c3CCN2C1=O | inactive
5 | O=C(Cn1cc(C(=O)C2CC2)c2ccccc21)Nc1ccccc1Cl | inactive
6 | CCC(=O)c1cn(CC(=O)Nc2cccc(C)c2C)c2ccccc12 | inactive
7 | CCN(CC)C(=S)Sc1c(-c2ccccc2)c2cc(Cl)ccc2[nH]c1=O | inactive
8 | COc1ccc(NS(=O)(=O)c2ccc(NC(=O)C(CCSC)NC(N)=O)cc2)cc1 (configuration not stated) | inactive
9 | O=C(COC(=O)c1n[nH]c2ccccc12)Nc1ccc(S(=O)(=O)N2CCCC2)cc1 | inactive
10 | COc1ccc(C(=O)NNC(=O)c2cccc(S(=O)(=O)N3CCOCC3)c2)cc1 | inactive
11 | O=C(Nc1ccc(S(=O)(=O)N2CCN(Cc3ccccc3)CC2)cc1)c1cnccn1 | inactive
12 | O=C(CCS(=O)(=O)c1ccccc1)Nc1nc2c(s1)CCCC2 | inactive
13 | COc1ccccc1/C=C1\CCCC2=C1Nc1nnnn1C2c1ccccc1OC (configuration not stated) | inactive
14 | O=C(O)c1cccc(COc2ccccc2Cl)c1 | inactive
15 | O=C(O)c1cccc(COc2ccc(CO)cc2Cl)c1 | inactive
16 | CCN(CC)Cc1c(O)ccc2c1O/C(=C\C=C\c1ccccc1)C2=O | inactive

Row | Structure (SMILES) | outcome
17 | Cc1ccc(-c2ccc(/C=C3\C(=O)ON=C3c3ccccc3)o2)c([N+](=O)[O-])c1 | inactive
18 | Cc1ccc(NC(=O)C2CCCN(S(=O)(=O)c3c(C)noc3C)C2)cc1 (configuration not stated) | inactive
19 | Cc1csc(=O)n1CCC(=O)N(C)Cc1c(F)cccc1Cl | inactive
20 | CCn1cc(CNCc2cn(-c3ccccc3C)nc2-c2ccc(OC)c(F)c2)cn1 | inactive
21 | CCOC(=O)C1CCN(c2cc3c(cc2NC(=O)c2ccccc2Br)n(C)c(=O)n3C)CC1 | inactive
22 | CCN(CC)S(=O)(=O)c1ccc(N2CCOCC2)c(NC(=O)c2nn(C(C)C)c(=O)c3ccccc23)c1 | inactive
23 | CC[C@]12c3[nH]c4cc(CCC(=O)N(C)C)ccc4c3CCN1C(=O)[C@@H](CC(=O)NC/C=C(\C)CCC=C(C)C)C[C@@H]2C(=O)N1CCN(C(=O)c2ccco2)CC1 | inactive
24 | COc1ccc(-c2cc(C(F)(F)F)nc(S(=O)(=O)CCCC(=O)Nc3cccnc3Cl)n2)cc1OC | inactive
25 | COc1ccc([C@H]2CC(=O)C=C(c3ccc4c(c3)OCO4)C2)cc1OC | inactive
26 | COc1cc(C(=O)OCC(=O)NC2CCCCCC2)ccc1OCC(C)C | inactive
27 | CC(=O)OCC(=O)[C@@]1(O)CC[C@H]2[C@@H]3CCC4=CC(=O)CC[C@]4(C)[C@H]3C(=O)C[C@@]21C | inactive
28 | COc1ccc(S(=O)(=O)N2CCOCC2)cc1NC(=O)COC(=O)CC1CC2CCC1C2 (configuration not stated) | inactive
29 | Nc1c(Br)cc2c(c1Br)C(O)c1ccccc1-2 (configuration not stated) | inactive
30 | CN(C)c1ncnc2c1C(c1ccccc1)C(C)(C)O2 (configuration not stated) | inactive
31 | COc1cc(OC)cc(C(=O)OCC(=O)Nc2ccc(F)cc2F)c1 | inactive
32 | COc1ccc(OC)c(NC(=O)c2cc(-c3cc(F)ccc3OCC3CCCO3)n[nH]2)c1 (configuration not stated) | inactive
